The results in this text go back to PubChem BioAssay AID1259343 (VanderVen Lab, College of Veterinary Medicine, Cornell …, 2017).

The campaign covered roughly 6,200 compounds. About 2,900 (47%) were called active. The set was probably picked from earlier hits. This is one part of the list. Unmarked numbers belong to inactive results. Cut-off read from the data, not from the text of the source: active = inhibition above about 50%; inactive = the rest.

What is called inhibition is the change of the read-out against control, counted positive when it falls.

This experiment in a line: Mycobacterium tuberculosis growth inhibition, primary screen (AID 1259343). The following applies: inhibition: at 10 µM, hits give high values; outcome: 10 uM.
`Cc1ccc(-c2c(C)nn3c(NCC(C)C)cc(C)nc23)cc1`: the inhibition is 47.5%.
For the compound `Cc1nc2ccc(I)cn2c1C=NNc1ccc(Cl)cc1`, the inhibition is 17.7%.
For `CCCc1cc(=O)[nH]c(-n2nc(C)cc2NC(=O)c2cccc(C(F)(F)F)c2)n1` the value was 91.4% (active); for `COC(=O)c1ccc(CSc2ncnc3c2nnn3Cc2ccc(F)cc2)o1`, 3.1%; for `O=C(CSc1ncnc2sc3c(c12)CCCC3)N1CCOCC1`, 102% (active).
With `CCc1c(C)nc(-n2nc(C)cc2NC(=O)c2cc(=O)c3ccccc3o2)[nH]c1=O` the figure was 101% (active).
With `COc1ccc(NC(=O)CNS(=O)(=O)c2cnn(C)c2)cc1Cl` the figure was 85.8% (active); with `Cc1cccc(CSc2ncnc3c2nnn3Cc2ccc(F)cc2)c1`, 15.2%; with `O=S(=O)(Nc1cccc(C2OCC(COc3ccc(Cl)cc3)O2)c1)c1ccccc1` (configuration not stated), -0.13%.
For the compound `C(=NNC1=Nc2cccc3cccc1c23)c1ccccc1`, the inhibition was 15.1%.
For `N#Cc1cccc(CN2CCN3C(C(=O)Nc4ccc(-n5cccc5)cc4)=COC3=NC2=O)c1` the value was 29.2%; for `N#Cc1ccc(NC(=O)Nc2ccccc2Br)c2n[nH]nc12`, 64.4% (active).
For `Cc1cc(C)c(CNC(=O)c2ccc3ccccc3n2)c(=O)[nH]1` the value was 70.6% (active).
With `OC(COc1ccc(Cl)cc1)CSc1ccc(Br)cc1` (configuration not stated) the figure was -20.4%; with `O=C1CCCC2=C1C(c1cccs1)n1ncnc1N2` (configuration not stated), -18.9%; with `Cc1cccc(-c2ccc(NC(=O)C3CCN(Cc4cnc(N(C)C)s4)CC3)cc2)c1`, 88.2% (active).
Regarding `CC(OC(=O)c1ccco1)C(=O)Nc1ccc(OC(F)F)c(Cl)c1` (configuration not stated), the inhibition was 4.36%.
With `Cc1cnc(CNC(=O)C2CC2c2ccc(F)c(F)c2)o1` (configuration not stated) the figure was -29.9%.
With `Cc1ccn2c(=O)nc(SCc3cccc(Cl)c3)nc2c1` the figure was 86.3% (active); with `Cc1c(C(=O)NCc2ccccc2C(F)(F)F)sc(=O)n1Cc1ccccc1F`, 21%.
With `CN(Cc1ccc(-c2ccc(Cl)cc2)o1)C(=O)CCl` the figure was 90.9% (active); with `Cc1sc2ncnc(SCC(=O)c3ccc(Cl)s3)c2c1C`, 13.9%.
`NC(Cc1ccc(Cl)cc1)c1csc(Nc2nccc(C(F)(F)F)n2)n1` (configuration not stated): the inhibition is 63.1% (active).
As for `O=C(Nc1ccc(N2CCC(NCCC3=CCCCC3)CC2)cc1)c1ccc2c(c1)OCO2`, the inhibition was 47%.
With `CC(C)(C)c1nc2sc3c(c2c(=O)o1)CCCC3` the figure was 25.7%; with `FC(F)(F)c1nnc(N2CCN(c3ccc(Cl)cc3)CC2)s1`, 18.9%.
For `COc1ccc(C(=O)NC(C)c2ccc(Cl)cc2Cl)cc1` (configuration not stated) the value was 55.6% (active); for `CCCc1cc(=O)[nH]c(-n2nc(C)cc2NC(=O)c2cc(OC)c(OC)c(OC)c2)n1`, 100% (active).
With `CCOc1cccc(OCCCOc2ccc(Cl)cc2C)c1` the figure was 82.3% (active); with `COc1cccc(-n2cc(CN(C)Cc3cccc4nonc34)cn2)c1`, 83.4% (active).
As for `CC(C)N(C(=O)c1ccc(-c2cccc(C(F)(F)F)c2)s1)C(C)C`, the inhibition was 66.1% (active).
With `Cn1c(CNC(=O)Cc2c(Cl)cccc2Cl)n[nH]c1=S` the figure was 8.23%.
For `Cc1cc(=O)[nH]c(-n2nc(C)cc2NC(=O)C2CCCCC2)n1` the value was 101% (active); for `O=C1c2ccccc2S(=O)(=O)N1Cc1ccccc1Oc1ccccc1`, 8.36%.
With `O=C(Nc1nnc(SCCc2ccccc2)s1)C1CCCCC1` the figure was 3.18%; with `COc1cc(NC(=O)c2ccc(N3CCC(C)=N3)cc2)cc(OC)c1`, 71% (active); with `Cc1c(CN2CCCC(C(=O)Nc3cccc(-n4cccn4)c3)C2)[nH]c2ccccc12` (configuration not stated), 35.5%.
For `CC(C)(C)c1cc2nc(C(=O)O)cc(-c3cccc(C(F)(F)F)c3)n2n1`, the inhibition was 43.3%.
For `O=C(Nc1cccc(-c2cccc(Cl)c2)c1)C1CCN(C(=O)C2CCOC2)CC1` (configuration not stated) the value was 71% (active); for `Clc1ccccc1CSc1ncnc2c1nnn2Cc1ccccc1`, -14.6%.
As for `Cc1ccc2cccc(OCCCOc3ccc(C)c(C)c3)c2n1`, the inhibition is -21.9%.
For `NC(=S)Nc1ccc(Cl)cc1` the value was 7.09%.
With `CCOc1ccc(Oc2ccc(S(=O)(=O)NC(C)CC#N)cc2)cc1` (configuration not stated) the figure was 39.1%; with `CN(C)N=Nc1nc[nH]c1C(N)=O`, 70% (active).
Regarding `CC1=NOC(Cc2ccccc2)C(=O)N1Cc1ccc(C)cc1` (configuration not stated), the inhibition is 30.2%.
With `NC(=O)Cc1csc(Nc2ccc(OC(F)(F)F)cc2)n1` the figure was 73.5% (active).
With `CC(Cc1ccco1)NC(=O)c1cc2c(s1)CCC2` (configuration not stated) the figure was 93.1% (active).
For `CC(Oc1ccc(C(N)=O)cc1)C(=O)c1ccc(Br)cc1` (configuration not stated) the value was 71.9% (active); for `Cc1nc(N2CCNC(=O)C2)c2c(CC(C)C)csc2n1`, -15.6%; for `COc1ccc(C(=O)N(C)c2nnc(C34CC5CC(CC(C5)C3)C4)s2)c(OC)c1`, 29.9%.
Turning to `COC(=O)CCCCCNC(=O)c1cc([N+](=O)[O-])cc([N+](=O)[O-])c1`, the inhibition was 93.7% (active).
With `O=C(O)c1cncnc1/C=C/c1ccccc1Br`, the inhibition is 3.04%.
As for `COc1ccc2cc(C(=O)NNC(=O)c3ccccn3)c(C)nc2c1`, the inhibition was 0.1%.
With `CCOc1cc(C=CC(=O)c2ccc(Cl)cc2)ccc1O` the figure was 54% (active).
With `Cc1cccc(-c2cccc(CNC(=O)c3ccc(=O)[nH]n3)c2)c1`, the inhibition is 18.8%.
With `c1ccc2c(c1)OCC(CSc1nnnn1C1CCCC1)O2` (configuration not stated) the figure was 96.2% (active); with `Cn1ccsc1=NC(=O)c1csc(-c2ccc(Cl)cc2)n1`, 15.8%.
For `Cc1nc(-c2ccc(Oc3ccc(C(F)(F)F)cn3)cc2)no1` the value was 89.7% (active); for `CC(=O)O[C@H]1C[C@@H](OC(C)=O)C(C)(C)C2C[C@@H](OC(C)=O)[C@]3(C)C(CC[C@@]4(C)[C@H](c5ccoc5)C(=O)[C@H]5O[C@]543)[C@]21C` (some centres not stated), 36.2%.
Regarding `CCOc1ccc(NC(=O)C(C)Sc2nc(N)cc(N)n2)cc1` (configuration not stated), the inhibition was 86% (active).
For `N#Cc1nc(-c2ccc(COc3ccc(Cl)cc3)o2)oc1NCC1CCCO1` (configuration not stated) the value was 46.9%; for `CC(C)C(=O)Nc1ccc(OCC(F)(F)F)c(C#N)c1`, -16.8%.
With `NC(=O)c1ccc(CN2CCCc3cc(F)cc(F)c32)cc1` the figure was 17.5%; with `O=C(NCC1COc2ccccc2O1)C1Cc2cc(Cl)ccc2O1` (configuration not stated), 67% (active); with `O=C(Nc1ccc(Cl)nc1)N1CCC(COCc2ccccc2)C1` (configuration not stated), 95% (active).
For the compound `N#CC(C#N)=C1C=C2C=C(N3CCCCC3)CCC2CC1` (configuration not stated), the inhibition is 49%.
Take `CCCCCCOc1ccc(C(=O)NNS(=O)(=O)c2ccc(C(=O)OC)cc2)cc1`: the inhibition was 94.8% (active).
With `Cc1ccc(CC2CC(=O)N(C3CCCCC3)C2=O)cc1` (configuration not stated) the figure was 36.3%.
For `Cc1cc(S(=O)(=O)Nc2ccc(F)c(Cl)c2)c(C)s1` the value was 30.5%; for `COCc1nc(NCCC2=CCCCC2)c2cnn(C)c2n1`, -33.4%.
For `CNC(Cc1ccc(Br)cc1)Cc1ccc(Br)cc1` the value was 68.1% (active).
As for `O=C(C=Cc1ccco1)Nc1sc2c(c1C(=O)O)CCCC2`, the inhibition is 8.18%.
With `COc1ccc(C(C)NC(=O)Cc2ccccc2Cl)cc1F` (configuration not stated) the figure was 74.1% (active).
For `CN(N=Cc1ccc([N+](=O)[O-])o1)c1ccccc1` the value was -45.3%.
For `Cc1cc(NC(=O)c2ccco2)n(-c2nc(C)c(C)c(=O)[nH]2)n1` the value was 100% (active); for `COCc1[nH]n2c(=O)c(Cl)c(C)nc2c1-c1ccc(C)cc1`, 98.7% (active); for `Cc1nn(C(C)(C)C)c(C)c1C(=O)NCC1CCCCCCC1`, 80.2% (active).
As to `CC(C)(C)c1ccc(S(=O)(=O)/C=C/C#N)cc1`, the inhibition is 102% (active).
For `CCCCCOc1ncnc2c1sc1nc3c(cc12)COC(C)(C)C3` the value was 51% (active); for `CC1CCc2c(sc3nc(C(C)C)nc(N4CCN(C(=O)Nc5c(Cl)cccc5Cl)CC4)c23)C1` (configuration not stated), 10.7%.
For `CC(=O)NS(=O)(=O)c1ccc(N)cc1` the value was 60.2% (active).
For `CC(C)c1nc(CS(=O)(=O)c2nc3cc(Cl)ccc3s2)no1` the value was 64.2% (active); for `CC(C)(CNC(=O)Nc1nc2c(s1)CCCC2)c1cccs1`, 1.49%.
Take `O=C(COc1ccccc1F)Nc1ccc2c(c1)OC(F)(F)O2`: the inhibition is 21.4%.
For `Cc1nn2c(=O)[nH]c(SCc3cccnc3)nc2c1-c1ccccc1` the value was 33.2%.
With `COc1ccc(C2C=C(c3ccccc3)Nc3nnnn32)cc1` (configuration not stated), the inhibition is 78.5% (active).
With `Cc1cc(NC(=O)c2ccccc2)n(-c2nc(C)c(C)c(=O)[nH]2)n1` the figure was -21.2%.
As for `CC(Cc1cccnc1)NCc1nc(Cc2ccccc2F)no1` (configuration not stated), the inhibition is 33.9%.
With `O=C(Sc1cccc2cccnc12)c1ccccc1Cl` the figure was 92.5% (active); with `COC(=O)c1cnc(Nc2nc(C(N)c3ccccc3Cl)cs2)nc1C(F)(F)F` (configuration not stated), 94% (active); with `CN(Cc1cnc2ccccn12)C(=O)c1cc(COc2cncc(Cl)c2)on1`, 62.9% (active).
With `Fc1ccc(Br)cc1C1Nc2cccc3cccc(c23)N1` the figure was 14.4%; with `O=C(Nc1cccc(-c2ccc(F)cc2)c1)C1CCCN(Cc2cccnc2)C1` (configuration not stated), 47.1%.
With `Cc1cc2c(cc1C)C(=O)C(N1CCOCC1)=C(c1ccccc1)C2=O` the figure was 40.4%; with `Cc1ccccc1Cn1nc(-c2ccc3c(c2)OCO3)ccc1=O`, 91.3% (active).
Take `Cc1[nH]c2ccccc2c1N=Nc1cccc2ccccc12`: the inhibition was -9.25%.
For the compound `Cc1ccc(-n2nc(C(=O)c3ccc(Cl)cc3)c(N)c(C#N)c2=O)cc1`, the inhibition is 94.6% (active).
For `CCCCCCNC(=O)n1cc(F)c(=O)[nH]c1=O` the value was 97% (active); for `CN1CCC[C@@H]1CCO[C@](C)(c1ccccc1)c1ccc(Cl)cc1`, 37.7%.
With `CC(C)COC(=O)Nc1ccc2nc(N3CCOCC3)sc2c1` the figure was 27.4%; with `COc1ccc2c(c1OC)C(=O)OC2Nc1ccc(I)cc1` (configuration not stated), 72.8% (active); with `CCOC(=O)CSc1ncnc2c1nnn2-c1ccc(OC)cc1`, 3.35%.
